# Laboratory results published in PubChem BioAssay (NCI).
# About 83,000 compounds went through this panel and 20% of them were active in at least one assay; those are over-represented in the sample as a whole.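 How to read the values: 0–100, growth inhibition (40 = 60% inhibited); 0, no net growth; -100 to 0, cell death (-40 = 40% of starting cells died; -100 = all dead).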 Unmarked numbers belong to inactive results. Active and inactive are the calls of the source. How the source made its calls: active means growth percent below 10; inactive means the rest.
# What was measured:
# Experiment in all cases: NCI-60 one-dose screen, 48 h (100 = growth as untreated, 0 = no growth, -100 = all killed)
# Conditions in all cases: 10 µM unless noted
# SK-MEL-2 melanoma = system: SK-MEL-2 melanoma
# EKVX NSCLC = system: EKVX NSCLC
# SN12C renal = system: SN12C renal
# UO-31 renal = system: UO-31 renal
# TK-10 renal = system: TK-10 renal
# ACHN renal = system: ACHN renal
# CAKI-1 renal = system: CAKI-1 renal
# CCRF-CEM leukemia = system: CCRF-CEM leukemia
# MOLT-4 leukemia = system: MOLT-4 leukemia
# SR leukemia = system: SR leukemia
# RPMI-8226 leukemia = system: RPMI-8226 leukemia
# OVCAR-8 ovarian = system: OVCAR-8 ovarian
# OVCAR-5 ovarian = system: OVCAR-5 ovarian
# OVCAR-4 ovarian = system: OVCAR-4 ovarian
# SK-OV-3 ovarian = system: SK-OV-3 ovarian
# IGROV1 ovarian = system: IGROV1 ovarian
# OVCAR-3 ovarian = system: OVCAR-3 ovarian
# HS 578T breast = system: HS 578T breast
# NCI/ADR-RES ovarian = system: NCI/ADR-RES ovarian
# A498 renal = system: A498 renal
SMILES,growth (SK-MEL-2 melanoma),growth (EKVX NSCLC),growth (SN12C renal),growth (UO-31 renal),growth (TK-10 renal),growth (ACHN renal),growth (CAKI-1 renal),growth (CCRF-CEM leukemia),growth (MOLT-4 leukemia),growth (SR leukemia),growth (RPMI-8226 leukemia),growth (OVCAR-8 ovarian),growth (OVCAR-5 ovarian),growth (OVCAR-4 ovarian),growth (SK-OV-3 ovarian),growth (IGROV1 ovarian),growth (OVCAR-3 ovarian),growth (HS 578T breast),growth (NCI/ADR-RES ovarian),growth (A498 renal)
S=c1ssnc1-c1cccs1,103%,104%,106%,99.9%,99.5%,107%,92.1%,97.5%,84.9%,98.6%,97.3%,113%,115%,99.8%,98.4%,-4.8% (active),78.9%,46.6%,97.2%,
CC(=O)N/C(=C1/OC(C(O)C(O)C(O)CO)CN1C)[P+](c1ccccc1)(c1ccccc1)c1ccccc1 (configuration not stated),99.5%,90.3%,96.2%,79.4%,104%,100%,90.6%,97.1%,102%,95.3%,99.7%,102%,99.5%,97.2%,93.8%,101%,112%,114%,101%,
COC(=O)Cc1nc(C#N)c(N(C)C)o1,89.4%,116%,90.3%,82.4%,93.3%,101%,97.2%,92.9%,97.6%,94.9%,102%,101%,94.7%,107%,92.7%,103%,109%,87.1%,101%,
C#Cc1cccc(Nc2nc3ccc([N+](=O)[O-])cc3nc2Nc2cccc(C#C)c2)c1,-53.8% (active),-12% (active),-39.1% (active),-84.1% (active),-34.4% (active),-1.34% (active),-25.8% (active),-33.9% (active),-47.5% (active),-22.1% (active),-21.7% (active),-23.3% (active),-17.6% (active),-43.7% (active),-84.9% (active),-29% (active),-67.4% (active),-19.1% (active),-9.97% (active),
COc1ncc2cc1NS(=O)(=O)c1cccc(c1)C(=O)NCC1=CC=C(S1)c1ncnc3c1SC2=C3C,-33.2% (active),-15.6% (active),5.73% (active),-12.9% (active),-6.51% (active),-13.7% (active),-26.1% (active),-0.78% (active),-20.2% (active),-3.91% (active),-31.3% (active),20.6%,-26.2% (active),-24.1% (active),5.33% (active),-24.5% (active),-73.1% (active),12.7%,10.6%,
Cc1cc2nc(-c3c(-c4ccc(F)cc4)nc4sccn34)[nH]c2cc1C,100%,103%,98.6%,78.6%,86%,93.6%,89.9%,90.1%,83.4%,83.2%,87.9%,96%,111%,94.7%,94.9%,95.9%,102%,103%,91.6%,
CCCCCCCCn1ccc2cc(NC(=O)Cn3cc(CN4CCN(CC)CC4)nn3)ccc21,101%,88%,64.1%,47.5%,99.2%,111%,69.6%,-41.2% (active),39.3%,2.27% (active),-10.7% (active),83%,94%,81.5%,99.6%,88.6%,66.8%,86.2%,97.7%,
CCc1cccc(Sc2cc(C(=O)N3Cc4ccc(OCCN(C)C)cc4C3)ccc2O)c1,88.2%,39.2%,63.9%,56.5%,63.2%,58.2%,83.5%,29.2%,25%,19.9%,29.3%,24.1%,110%,53.2%,37.7%,59.8%,67.3%,95.4%,50.4%,
CCCCCCCCCCCCCCCCOC(=O)c1c(C)[nH]c(/C=C2\N=C(c3ccc[nH]3)C=C2OC)c1C,-25.9% (active),68.3%,55.9%,30.4%,18.8%,48.8%,15.4%,50.4%,91.9%,68.2%,-2.3% (active),15.3%,78.4%,72.2%,70.4%,35.6%,47.6%,65.9%,26.6%,
COc1cccc(C(=O)OCC(O)C(=O)NC23CC4CC(CC(C4)C2)C3)c1 (configuration not stated),101%,97.4%,95.5%,87.1%,96.4%,97.2%,99.8%,86.3%,95.4%,88.9%,101%,95.3%,100%,99.4%,99.5%,104%,111%,98.8%,95.2%,
CC(/C=C1\SC(=S)N(CC(=O)NC(Cc2c[nH]c3ccccc23)C(=O)O)C1=O)=C\c1ccccc1 (configuration not stated),110%,98.5%,95%,63.9%,122%,96.5%,87%,104%,104%,108%,105%,100%,102%,101%,105%,101%,108%,103%,103%,
Cc1ccc(-c2nc(C(Cl)Cl)nc3cc(C)nn23)cc1,65.5%,5.75% (active),40.5%,51.3%,29%,-45% (active),-14.2% (active),32.5%,16.7%,9.7% (active),33.4%,14.7%,2.16% (active),-21.5% (active),-12.7% (active),6.31% (active),-24.3% (active),-11.4% (active),6.39% (active),
CCOC(=O)NN1CC(O)=C(c2nc(-c3ccc(Br)cc3)cs2)C1=N,128%,104%,161%,87%,116%,111%,92.9%,86.2%,75.9%,61.4%,115%,97%,89.5%,118%,108%,53%,99.9%,110%,108%,
CCN(CC)CCOc1nc2c3ccc(Cl)cc3nn2c2ccccc12,72.5%,28.9%,19.9%,-13.2% (active),51%,8.93% (active),16.5%,30.6%,10.9%,5.43% (active),-8.15% (active),28.6%,34%,35.4%,56%,10.1%,54.6%,55.2%,25.3%,
CC/C=C\C/C=C/C=C1/C(=O)C=C[C@@H]1C/C=C\CCCC(=O)OC,92.6%,,-8.45% (active),28.2%,31.6%,14.1%,29.7%,1.18% (active),5.5% (active),5.21% (active),1.81% (active),13.2%,63.8%,85.4%,110%,65.4%,11.1%,11.9%,73.5%,
Cc1ccc(-c2csc(NC(=O)N3CCN(c4cc5c(cc4F)c(=O)c(C(=O)O)cn5C4CC4)CC3)n2)cc1,-26.3% (active),,15.5%,8.87% (active),26.1%,5.91% (active),22.2%,12.9%,3.49% (active),18.2%,,7.72% (active),23.2%,33.5%,-11.6% (active),17%,7.6% (active),38.6%,21.8%,2.51% (active)
